# Measurements reported in PubChem BioAssay AID430 (Sanford-Burnham Center for Chemical Genomics, 2006).
# The whole screen tested about 63,000 compounds, of which about 1,100 (1.7%) were called active. No stated cut-off is given here; in the data, active means cytotoxicity above about 50%; inactive means the rest. Many of the other results were omitted from the sample, so actives are more common in it than they were. Results with a measured potency or affinity are listed apart.
# Assay: HPDE-C7 pancreatic duct cell viability loss – fluorescence, HTS (AID 430);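 further: cells exposed to compound for 48 hours before viability readout; 0% = vehicle and 100% = reference cytotoxic drug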
# Conditions: HPDE-C7 pancreatic duct cells viability, at 10 µM, active compounds read high
row,SMILES,cytotoxicity
1,CCOC(=O)c1csc(NC(=O)CSc2nnnn2-c2ccc(OCC)cc2)n1,-21.4% (inactive)
2,Cc1ccc(C)c(N2CCN(C(=O)c3ccc(CS(=O)(=O)c4ccccc4C)o3)CC2)c1,55.6% (active)
3,COC(=O)CSc1nnc(-c2ccc(OC)cc2OC)o1,3.4% (inactive)
4,CCc1cc2c3c(c(=O)oc2cc1OC)CCCC3,0% (inactive)
5,Cc1cccc(N2C(=O)SC(N(C)c3ccccc3)C2=O)c1 (stereo unspecified),-8.6% (inactive)
6,CCc1cc2c(N3CCN(c4nnc(CC)s4)CC3)ncnc2s1,15.2% (inactive)
7,Cc1ccc(C(=O)NC(Cc2c[nH]c3ccccc23)C(=O)O)o1 (stereo unspecified),-0.1% (inactive)
8,COc1cc(-c2nnc(COc3ccc4ccccc4c3)o2)cc(OC)c1OC,34.6% (inactive)
9,O=C(NCCOC(=O)c1ccc(Cl)c(S(=O)(=O)N2CCCCC2)c1)c1ccncc1,-9.8% (inactive)
10,COc1ccc(CNc2oc(COc3ccccc3)nc2C#N)cc1,0.5% (inactive)
11,COc1ccc(N2CCN(C(c3ccccc3OC)c3nnnn3Cc3ccco3)CC2)cc1 (stereo unspecified),-1.6% (inactive)
12,O=C(c1ccccc1)N1CCCCC(Sc2nnnn2-c2ccccc2)C1=O (stereo unspecified),-6.2% (inactive)
13,CN(c1ccccc1)S(=O)(=O)c1ccc(C(=O)Nc2nnc(-c3ccc(F)cc3)o2)cc1,58.9% (active)
14,COC(=O)c1ccc(OCC(O)Cn2nnc3ccccc32)cc1 (stereo unspecified),3.4% (inactive)
15,COc1ccccc1NC(=O)C(O)C(O)C(=O)Nc1ccccc1OC (stereo unspecified),6.7% (inactive)
16,COc1ccc(NC(C)=O)cc1NC(=O)CSc1nnc(-c2cccnc2)n1C,-13.3% (inactive)
17,CCOc1nc(-c2ccccc2)ccc1-c1noc(-c2cccnc2)n1,-30.6% (inactive)
18,Clc1ccc(OCc2nc(-c3ccncc3)no2)c(Cl)c1,-6.9% (inactive)
19,O=C(O)CSc1nnc(-c2ccccc2)o1,0.1% (inactive)
20,CCCCCc1c(C)nc(NCc2ccccc2)[nH]c1=O,-8.7% (inactive)
21,CCOC(=O)CS(=O)(=O)c1ccc2ccccc2c1,-10.2% (inactive)
22,COc1cc2[nH]c(=O)n(CCC(=O)N3CCN(c4cc(Cl)ccc4C)CC3)c(=O)c2cc1OC,63.8% (active)
23,CCCc1cc(C(N)=O)c(NC(=O)C2CCCO2)s1 (stereo unspecified),-5.1% (inactive)
24,CCCCNc1ncnc2c1cnn2-c1ccccc1,65% (active)

row,SMILES,cytotoxicity
1,Cc1ccc(S(=O)(=O)NCC(=O)N2CCCCC2)cc1,-15.4% (inactive)
2,O=C(Cc1cccs1)Nc1nc(-c2ccccc2)cs1,-35.2% (inactive)
3,O=C(c1cc(-c2cccs2)on1)N1CCN(c2ccc(F)cc2)CC1,11.3% (inactive)
4,CCC1CCCCN1c1nc(-c2cccc(OC)c2O)nc2ccccc12 (stereo unspecified),-2.8% (inactive)
5,COc1cc(S(=O)(=O)N2CCN3CCCC3C2)ccc1-n1cnnn1 (stereo unspecified),5.7% (inactive)
6,O=C(CSc1nnc(CNC(=O)c2cccs2)o1)NC1CCCCC1,-2.7% (inactive)
7,COC(=O)c1ccccc1NC(=O)c1cnc2sccn2c1=O,2.7% (inactive)
8,FC(F)(F)c1cccnc1N1CCN(c2ncnc3nc[nH]c23)CC1,-5.7% (inactive)
9,O=C(Nc1cccc(C(F)(F)F)c1)c1cccnc1N1CCN(CCO)CC1,-10.8% (inactive)
10,COc1cccc(NC(=O)c2ccccc2-c2nc(-c3cccc(C)c3)no2)c1,24.8% (inactive)
11,CCOC(=O)/C=C1\NC(C)(C)Cc2cc(OC)c(O)cc21,1.4% (inactive)
12,CCOC(=O)C(Cc1c[nH]c2ccccc12)NC(=O)CNC(C)=O (stereo unspecified),2.5% (inactive)
13,CC(=O)C1=C(O)C(=O)N(Cc2ccco2)C1c1ccccc1 (stereo unspecified),-10.9% (inactive)
14,COc1cccc(C2=CC(c3cccc(OC)c3OC(F)F)n3nnnc3N2)c1 (stereo unspecified),-21.2% (inactive)
15,OCCN1CCN(C(c2cccs2)c2ccc3cccnc3c2O)CC1 (stereo unspecified),79.3% (active)
16,COC(=O)c1sc(N)c(C(=O)OC)c1COC(=O)c1c(C)noc1C,64.9% (active)
17,CC(C)=CC(=O)Nc1ccccc1C(N)=O,3.7% (inactive)
18,O=C1CCC(=O)N1OCCOc1ccc2c(c1)CCC2,-1.4% (inactive)
19,CCCOC(=O)c1ccc(NC(=O)c2cnccn2)cc1,-2% (inactive)
20,COc1ccc(-n2cnnc2SCC(=O)c2cc(C)n(Cc3cccs3)c2C)cc1,0.5% (inactive)
21,O=C1CC(c2cccs2)c2cc3c(cc2N1)OCO3 (stereo unspecified),1% (inactive)
22,CCOc1cc(NC(=O)c2ccco2)c(OCC)cc1NC(=O)Cc1ccc(OC)c(OC)c1,-12% (inactive)
23,COc1ccc(OC)c(NS(=O)(=O)c2ccc(SC)cc2)c1,36.3% (inactive)
24,Cn1c(NCCCN2CCOCC2)nc2c1c(=O)n(Cc1ccc(Cl)c(Cl)c1)c(=O)n2C,44% (inactive)

row,SMILES,cytotoxicity
1,CN1CC2=Cc3ccccc3OC23Oc2ccccc2C=C3C1,58.3% (active)
2,CCOc1ccc(S(=O)(=O)n2cnc3cc(C)c(C)cc32)cc1,8.7% (inactive)
3,Cc1ccc(-c2csc3ncnc(-n4nc(C)cc4N)c23)cc1,0.5% (inactive)
4,CC1(C)Cc2c(sc3ncn4nc(CCC(=O)O)c(=O)nc4c23)CO1,-23.3% (inactive)
5,O=C1CC(O)(C(F)(F)F)Oc2c1ccc1ccccc21 (stereo unspecified),82.3% (active)
6,C=CCn1c(SC(CCO)C(=O)NCc2ccco2)nc2sc3c(c2c1=O)CCC3 (stereo unspecified),6.3% (inactive)
7,COc1cccc(C2=NOC(C(=O)NCc3ccc(F)cc3)C2)c1 (stereo unspecified),60.3% (active)
8,CC1(C)CC(=O)C2=C(C1)NC(Nc1nc3ccccc3o1)=NC21CCCC1,-16.5% (inactive)
9,COC(=O)c1sc(NC(=O)CSc2nnc(C(C)C)n2C)nc1C,-8.2% (inactive)
10,COc1ccc(C(=O)n2cnc(N)n2)cc1,2.7% (inactive)
11,FC(F)(F)c1cc(-c2ccco2)nc(-n2nnc3ccccc32)n1,5.9% (inactive)
12,CCCCCc1c(C)nc(Nc2nc(C)c3cc(OC)ccc3n2)[nH]c1=O,-0.5% (inactive)
13,COc1ccc(Cc2nc(-c3ccccc3)no2)cc1,-1.1% (inactive)
14,O=C1c2[nH]nc(-c3ccccc3O)c2C(c2ccccc2)N1Cc1ccco1 (stereo unspecified),21.9% (inactive)
15,Cc1cc(C(=O)CN2C(=O)c3ccccc3C2=O)c(C)n1C1CC1,6.6% (inactive)
16,COC(=O)C1=C(N)OC2=C(C(=O)CC(C)(C)C2)C1c1ccoc1 (stereo unspecified),-0.4% (inactive)
17,CC(=O)OC[C@H]1O[C@@H](n2ccc(=O)[nH]c2=S)C(OC(C)=O)C1OC(C)=O (stereo partly specified),-1% (inactive)
18,CCOC(=O)Cc1csc(NC(=O)CSc2ncnc3c2cnn3-c2ccc(OC)cc2)n1,-6.9% (inactive)
19,CCC(C)n1ncn(-c2ccc(N3CCN(c4ccc(OCC5COC(Cn6cncn6)(c6ccc(Cl)cc6Cl)O5)cc4)CC3)cc2)c1=O (stereo unspecified),65.7% (active)
20,CC1CN(S(=O)(=O)c2ccc(C(=O)Nc3nnc(-c4ccc5c(c4)CCCC5)o3)cc2)CC(C)O1 (stereo unspecified),41.7% (inactive)
21,COC(=O)c1ccc(CSc2nc(N3CCOCC3)c3c(c2C#N)CC(C)(C)OC3)o1,16.6% (inactive)
22,CCOc1cc(NC(=O)c2ccco2)c(OCC)cc1NC(=O)CCC(=O)NCc1cccnc1,32.8% (inactive)
23,Oc1ccc(Br)cc1-c1cc(-c2ccccc2F)[nH]n1,12.4% (inactive)
24,CCOC(=O)c1cccc(S(=O)(=O)N(CCO)Cc2cc3cc(OC)c(OC)cc3[nH]c2=O)c1,-19.4% (inactive)

row,SMILES,cytotoxicity
1,O=C1CC(N2CCN(c3ccccc3)CC2)C(=O)N1c1ccc2c(c1)OCCO2 (stereo unspecified),-4.9% (inactive)
2,Cc1c(C(=O)OCc2ccccc2)[nH]c2c1C(=O)CC(c1ccco1)C2 (stereo unspecified),65.7% (active)
3,O=C1CC(N2CCOCC2)C(=O)N1c1ccc2c(c1)OCO2 (stereo unspecified),-4.6% (inactive)
4,Cc1ccc(-n2c(Cn3cnc4ccccc43)nnc2SCC(=O)O)cc1,-16.2% (inactive)
5,CCc1ccc2c(c1)C(C)=CC(C)(C)N2,3.5% (inactive)
6,CCOC(=O)N1CCN(C(=O)c2cccc(OC)c2OC)CC1,6.7% (inactive)
7,c1ccc(Cn2nnc3c(N4CCN(Cc5ccc6c(c5)OCO6)CC4)ncnc32)cc1,11.9% (inactive)
8,CSc1nc(NCc2ccco2)c2c3c(sc2n1)CN(C)CC3,-21.3% (inactive)
9,O=C(O)C1CC=CCC1C(=O)Nc1ccc(S(=O)(=O)N2CCCc3ccccc32)cc1 (stereo unspecified),30.6% (inactive)
10,O=C(CN1C(=O)CSc2ccccc21)NCCC1=CCCCC1,-11% (inactive)
11,CCCCCn1c(=NC(C)=O)c(C#N)cc2c(=O)n3ccccc3nc21,8.8% (inactive)
12,CCn1cc(Br)c(C(=O)N(C)Cc2ccccc2)n1,-2.4% (inactive)
13,C=CCn1c(SCC(=O)O)nnc1-c1cccc(Cl)c1,5.9% (inactive)
14,Cc1cc(C)c2nc(-c3ccccn3)cc(C(=O)Nc3cc(C)on3)c2c1,6.6% (inactive)
15,CCOC(=O)C1=C(C)NC(=O)NC1c1ccc(OC)c(Cl)c1 (stereo unspecified),-1.8% (inactive)
16,CCNc1ccc(C(=O)OCC)cc1NC(=O)c1cccc(N(C)C)c1,54.6% (active)
17,CCCOc1ccc2nc(NC(=O)OC)[nH]c2c1,61.4% (active)
18,CC(C)(C#CCN1CCCC1)OCCC#N,-16.7% (inactive)
19,O=C1c2ccccc2C(O)N1Cc1ccco1 (stereo unspecified),-6.1% (inactive)
20,COc1ccc(-c2cc3ccccc3n2CC(O)CN2CCOCC2)cc1 (stereo unspecified),-1.1% (inactive)
21,CC1(C)CC(=O)C(C=NC2CCCCC2)=C(O)C1,-6.9% (inactive)
22,c1ccc(Nc2ncnc3c2oc2ccccc23)cc1,-9.3% (inactive)
23,CCN(c1ccccc1)S(=O)(=O)c1ccc(C(=O)Nc2nnc(COC)o2)cc1,60.9% (active)
24,O=C(NCc1ccc2c(c1)OCO2)c1cccc(Cl)c1,-4.3% (inactive)
